In PubChem BioAssay (NCI):
This is part of a sample that, as a whole, favours compounds with a hit. Of some 83,000 tested, about 20% had one in any assay.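 Activity criterion: percent growth below 10, measured after cells in 96-well plates were exposed to a single compound concentration for 48 hours.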 Active and inactive are the calls of the source.

Test system: A549/ATCC NSCLC
Assay: NCI-60 one-dose screen, 48 h (100 = growth as untreated, 0 = no growth, -100 = all killed)
Conditions: 10 µM
Method: Growth inhibition of the A549/ATCC human Non-Small Cell Lung tumor cell line is measured as a screen for anti-cancer activity. Cells are grown in 96 well plates and exposed to the test compound for 48 hours. Compounds are tested at a single concentration, which is 10^-5 M for most compounds. The reported endpoint is percent growth (GI% or GIPRCNT), where numbers from 0 - 100% represent growth inhibition, and numbers from -100% - 0 represent cell death. For example, a value of 40 represents 60% growth inhibition. A value of 0 means no net growth occurred over the course of the experiment. A value of -40 indicates 40% of cells at the beginning of the experiment died by the end of the experiment. A value of -100 means all cells are dead at the end of the experiment.
NCI-60 Human Tumor Cell Lines Screen was performed using the standard one-dose NCI protocol, which is described in more detail at https://dtp.cancer.gov/discovery_development/nci-60/default.htm.
Compounds with GIPRCNT values below 10 were considered active. Activity score was based on GIPRCNT using the following formula: […]
Score is 0 for GIPRCNT values of 100 or above, 50 for GIPRCNT values of 0, and 100 for GIPRCNT values of -100.

Row | SMILES | growth
1 | CCOC(=O)c1cc(C(=O)c2ccc(OC)c(OC)c2)n2c1ccc1ccc3cccnc3c12 | 36.8% (inactive)
2 | Cc1cc(CC(C)CC(C)(C)C)n(O)c(=O)c1 (stereo not given) (tested in a mixture with another compound) | 20.2% (inactive)
3 | COc1cc(C)ccc1Oc1nc(Nc2ccc(N3CCOCC3)cc2)ncc1NC(=O)Nc1cc(C(F)(F)F)cc(C(F)(F)F)c1 | 14.5% (inactive)
4 | CN(C)CCCOc1ccc(OCCCN(C)C)c2c1C(=O)c1ccccc1C2=O | 3.96% (active)
5 | CC(C)c1ccc(C(C)C(=O)N(CC2=C(C(C)c3ccccn3)c3ccccc3C2)C(C)C)cc1 (stereo not given) | 36% (inactive)
6 | O=C(Nc1cccc2c1CCCC2)c1cc2ccccc2cc1O | 33.8% (inactive)
7 | O=C1CCn2c1c(O)c1ccccc1c2=O | 100% (inactive)
8 | OC(CNc1ccnc2cc(Cl)ccc12)CNC1CCCCC1 (stereo not given) | 88.4% (inactive)
9 | CCN(CC)CCOC(=O)c1cc(OCc2ccccc2)c(OCc2ccccc2)c(OCc2ccccc2)c1 | 42.5% (inactive)
10 | CC(=O)Nc1ccc2c(c1)C(=O)c1cccc(C(=O)O)c1-2 | 97.6% (inactive)
11 | COc1ccc2c(c1)C(=O)/C(=C/c1ncc([N+](=O)[O-])n1C)O2 | -27.8% (active)
12 | O=C1/C(=C/c2ccc3c(c2)OCO3)SC(=S)N1C1c2ccccc2Oc2ccccc21 | 109% (inactive)
13 | O=C1c2ccccc2C(=O)c2c1ccc(C(Br)Br)c2Cl | 88.3% (inactive)
14 | O=C(O)c1ccc(-n2cc(CNc3ccc(Oc4ccccc4)cc3)c(-c3ccccc3)n2)cc1 | 76.5% (inactive)
15 | CC(C)(O)CCl | 98.4% (inactive)
16 | C=CCN(CC=C)C(=O)[C@H](CC)[C@@H]1CC[C@@H](C)[C@@H]([C@H](C)[C@@H](O)[C@@H](C)C(=O)[C@H](CC)C2O[C@]3(C=CC(=O)[C@]4(CC[C@@](C)([C@H]5CC[C@](O)(CC)[C@H](C)O5)O4)O3)[C@H](C)C[C@@H]2C)O1 (stereo not given in full) | 24.1% (inactive)
17 | COc1ccc(-c2nn(-c3cccc(Cl)c3)cc2-c2nc(N)[nH]c(=O)c2C#N)cc1 | 85.1% (inactive)
18 | Fc1ccc(C(c2ccc(F)cc2)C(Cl)Cl)cc1 | 102% (inactive)
19 | Clc1ccc2c(c1)C(N1CCNCC1)=Nc1ccccc1O2 | 65% (inactive)
20 | CC(C)(C)OC(=O)N1CCc2c(sc3ncnc(N/N=C/c4cccc(Br)c4)c23)C1 | 45.7% (inactive)

Row | SMILES | growth
21 | CCOC(=O)Cn1c(=O)c2sc3ncccc3c2n2nnc(-c3ccccc3)c12 | 107% (inactive)
22 | CCCN(CCC)C(=O)[C@H](CC)[C@@H]1CC[C@@H](C)[C@@H]([C@H](C)[C@@H](O)[C@@H](C)C(=O)[C@H](CC)C2O[C@]3(C=C[C@@H](O)[C@]4(CC[C@@](C)([C@H]5CC[C@](O)(CC)[C@H](C)O5)O4)O3)[C@H](C)C[C@@H]2C)O1 (stereo not given in full) | 16.6% (inactive)
23 | O=C1c2ccccc2C(=O)c2c1ccc1c(=O)n(-c3ccccc3C(F)(F)F)nnc21 | 13.1% (inactive)
24 | N=C1S/C(=C/c2ccc(-c3ccc4c(c3)C(=O)NC4=O)o2)C(=O)N1c1ccc(Br)cc1 | 34.5% (inactive)
25 | CS(=O)(=O)c1nccc(-c2c(-c3cccc(OCCN4CCOCC4)c3)nc3sccn23)n1 | 94.5% (inactive)
26 | Cc1[nH]c2ccccc2c1/C=N/Nc1ncnc2sc3c(c12)CCN(CC(=O)OC(C)(C)C)C3 | 65% (inactive)
27 | CCOC(=O)c1sc2ncnc(Nc3ccc(NC(=O)Nc4ccc(Cl)cc4)cc3)c2c1C | 54.5% (inactive)
28 | CCN(CC)CCCOc1cccc2c1C(=O)c1cccc(OCCCN(CC)CC)c1C2=O | 22.3% (inactive)
29 | O=[N+]([O-])c1cc(Cl)cc(Cl)c1O | 97.4% (inactive)
30 | Cc1ccc(-n2c(C)nn3c(=O)c4c5c(sc4nc23)CN(C)CC5)cc1 | 73.7% (inactive)
31 | CCc1ccc(C2=NN(c3ccc(S(C)(=O)=O)cc3)C(=O)CC2)cc1 | 35.6% (inactive)
32 | C=CCn1c(SCC(=O)Nc2ccc(C(=O)/C=C/c3ccc(OC)cc3)cc2)nnc1-c1ccc(OC)c(OC)c1 | 85.8% (inactive)
33 | O=C(NCCNC(=O)c1ccc(F)cc1)Nc1ccc(-n2cc(-c3ccncc3)c(-c3ccc(Cl)c(O)c3)n2)cc1 | 12.4% (inactive)
34 | Oc1cccc(-c2nc3sccn3c2-c2ccncn2)c1 | 100% (inactive)
35 | O=S(=O)(Oc1ccc(-c2ccc3sccc3c2)cc1)c1ccccc1 | 100% (inactive)
36 | CN(C)CCCOc1cccc(NC2=C(Cl)C(=O)C(Nc3cccc(OCCCN(C)C)c3)=C(Cl)C2=O)c1 | 52% (inactive)
37 | COc1ccc(-c2cc(-c3cc(OC)ccc3OC)nc(N)c2C#N)cc1 | 62.6% (inactive)
38 | COc1cc2c(cc1NC(=O)C(Cl)Cl)-c1ccc(NC(=O)C(Cl)Cl)cc1C2 | -4.92% (active)
39 | COc1cccc(N=Nc2cccc(OC)c2)c1 | 83.9% (inactive)
40 | COC1=CC(=O)OC(c2ccc(OC)cc2)C1 (stereo not given) | 108% (inactive)
